According to PubChem BioAssay:
Some of the results follow. Active and inactive are the calls of the source.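 How the source made its calls, unless noted: active means GFP response above 150% of the DMSO level; inconclusive means fewer than 70 events counted for a yeast strain; inactive means the rest.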

Columns and labels:
[1] = RPL19A-GFP modulators, yeast TOR pathway, confirmation, cell-based, S. cerevisiae, flow cytometry, cherry picks, mother/daughter gates (AID 2270;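 active means GFP response below 50% of the DMSO control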); details: S. cerevisiae RPL19A-GFP strain, 3 h, at 10 µM, stronger effect = lower value, 100 = same GFP as DMSO wells
[2] = LAP4-GFP expression modulators in yeast, confirmation, cell-based, cherry picks, flow cytometry, mother/daughter gates (AID 2271;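 active means GFP response above 150% of the DMSO control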;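 further: ratio of sample to DMSO plate mean so 100% equals DMSO level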); details: S. cerevisiae LAP4-GFP strain, 3 h, at 10 µM, stronger effect = higher value, 100 means same as DMSO control
[3] = modulators of MEP2-GFP levels in yeast, confirmation, S. cerevisiae, flow cytometry GFP, cherry picks (AID 2272;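 active means GFP response above 150% of the DMSO control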;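 further: ratio of well signal to plate DMSO mean so 100% equals DMSO level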); details: S. cerevisiae MEP2-GFP strain, 3 h, at 10 µM, stronger effect = higher value
[4] = AGP1-GFP expression modulators, hit retest, confirmation, cell-based, flow cytometry, S. cerevisiae, cherry picks (AID 2273);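 further: median GFP channel fluorescence over the whole cell population gate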; details: S. cerevisiae AGP1-GFP strain, 3 h, at 10 µM
[5] = modulators of CIT2-GFP expression in yeast, confirmation, S. cerevisiae, GFP fusion, cherry picks, mother/daughter gates (AID 2274); details: S. cerevisiae CIT2-GFP strain, flow cytometry, 3 h, at 10 µM, stronger effect = higher value
[6] = inhibitors of CD8+ T cell-vesicle binding, pilot screen, LFA-1/ICAM-1 modulator project, MLPCN validation set, flow cytometry (AID 2523;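 active means response below a set limit, under 55% cells CD8-positive and vesicle-bound, and CD8 cells' 90th-percentile brightness under 279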;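 on vesicle binding response: mean PE anti-B7-1 fluorescence of CD8+ cells relative to row control; 100% = QL9-loaded vesicles with DMSO vehicle in the same plate row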); details: 2C mouse CD8+ T cells, at 7 µM, stronger effect = lower value; double positive events: measured here: CD8+/vesicle+ event percentage
[7] = biological target: Integrin beta-1 (Homo sapiens) + Integrin alpha-4 (Homo sapiens) (UniProt P13612+P05556); assay: inhibition of HUTS-21 binding to VLA-4, pilot screen, VLA-4 allosteric modulator project, U937 cells, HUTS-21 mAb, flow cytometry, validation set (AID 2674;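 active means inhibition above 50%, about 3 SD of the validation set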;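 further: antibody binding induced by the VLA-4 ligand LDV present at three times its Kd; 0% = LDV ligand with antibody and no compound and 100% = antibody without LDV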); details: HUTS-21 LIBS mAb binding, at 6.7 µM, stronger effect = higher value, binding induced by LDV ligand
Sequence of Integrin beta-1 (Homo sapiens) + Integrin alpha-4 (Homo sapiens) (P05556 whole entry, looked up): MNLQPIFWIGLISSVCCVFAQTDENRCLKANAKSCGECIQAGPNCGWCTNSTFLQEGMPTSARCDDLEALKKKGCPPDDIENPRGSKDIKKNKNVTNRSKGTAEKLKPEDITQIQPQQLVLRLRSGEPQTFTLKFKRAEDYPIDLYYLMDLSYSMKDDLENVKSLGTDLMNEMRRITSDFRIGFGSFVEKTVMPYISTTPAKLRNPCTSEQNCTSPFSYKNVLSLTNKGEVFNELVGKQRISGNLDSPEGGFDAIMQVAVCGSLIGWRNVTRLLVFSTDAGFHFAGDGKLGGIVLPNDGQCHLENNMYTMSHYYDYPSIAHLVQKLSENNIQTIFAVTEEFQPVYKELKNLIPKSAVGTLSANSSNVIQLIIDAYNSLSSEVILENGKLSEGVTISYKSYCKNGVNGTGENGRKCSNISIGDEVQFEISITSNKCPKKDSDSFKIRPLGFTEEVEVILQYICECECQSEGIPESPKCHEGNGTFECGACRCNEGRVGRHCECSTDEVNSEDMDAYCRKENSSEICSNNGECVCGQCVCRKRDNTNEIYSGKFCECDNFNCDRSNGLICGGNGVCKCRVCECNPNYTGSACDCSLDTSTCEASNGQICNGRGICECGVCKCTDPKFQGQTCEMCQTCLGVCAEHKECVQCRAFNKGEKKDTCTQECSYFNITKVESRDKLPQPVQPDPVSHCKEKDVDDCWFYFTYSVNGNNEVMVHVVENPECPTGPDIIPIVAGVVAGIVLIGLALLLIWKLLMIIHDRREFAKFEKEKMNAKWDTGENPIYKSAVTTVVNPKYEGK
Sequence of Integrin beta-1 (Homo sapiens) + Integrin alpha-4 (Homo sapiens) (P13612 whole entry, looked up): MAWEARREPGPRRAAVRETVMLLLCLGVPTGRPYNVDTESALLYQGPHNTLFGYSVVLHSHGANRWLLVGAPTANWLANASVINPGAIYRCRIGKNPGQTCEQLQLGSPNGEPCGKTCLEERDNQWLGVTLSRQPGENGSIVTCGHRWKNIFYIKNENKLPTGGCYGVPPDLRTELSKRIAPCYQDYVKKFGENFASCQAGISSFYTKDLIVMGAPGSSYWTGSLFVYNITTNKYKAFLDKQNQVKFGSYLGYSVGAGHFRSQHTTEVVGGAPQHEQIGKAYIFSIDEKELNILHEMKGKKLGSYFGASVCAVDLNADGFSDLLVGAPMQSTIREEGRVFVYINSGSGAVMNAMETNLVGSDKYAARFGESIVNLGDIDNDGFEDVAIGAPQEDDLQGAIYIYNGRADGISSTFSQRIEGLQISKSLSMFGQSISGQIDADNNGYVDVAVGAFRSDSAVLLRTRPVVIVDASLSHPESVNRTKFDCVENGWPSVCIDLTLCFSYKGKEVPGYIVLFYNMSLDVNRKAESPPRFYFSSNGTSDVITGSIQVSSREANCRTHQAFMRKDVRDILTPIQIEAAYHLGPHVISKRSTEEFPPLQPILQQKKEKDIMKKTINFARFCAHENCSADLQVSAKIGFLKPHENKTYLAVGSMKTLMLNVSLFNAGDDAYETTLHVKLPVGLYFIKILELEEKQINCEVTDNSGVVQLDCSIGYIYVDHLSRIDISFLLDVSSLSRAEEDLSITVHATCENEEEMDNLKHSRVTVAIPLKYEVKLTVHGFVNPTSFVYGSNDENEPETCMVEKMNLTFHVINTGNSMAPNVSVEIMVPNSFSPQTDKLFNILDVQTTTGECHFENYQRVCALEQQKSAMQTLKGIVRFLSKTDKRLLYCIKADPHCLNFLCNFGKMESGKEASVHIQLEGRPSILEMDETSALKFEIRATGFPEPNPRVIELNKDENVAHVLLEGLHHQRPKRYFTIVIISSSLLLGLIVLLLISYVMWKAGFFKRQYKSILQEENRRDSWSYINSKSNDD

[8] = superoxide lowering in aged yeast cells, pilot screen, validation compound set (AID 2706;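 active means superoxide response below 65% of plate, a cut near 3 SD across the whole screen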;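 further: yeast exposed to compound for one week at 30 degrees C before staining; 100% = mean of all compound wells on the same plate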); details: S. cerevisiae aging, superoxide DHE fluorescence; at 10 µM, stronger effect = lower value
[9] = biological target: Beta-adrenergic receptor kinase 1 (Homo sapiens) (UniProt P25098); assay: GRK2 binders displacing RNA aptamer, biochemical, validation, human GRK2, bead flow cytometry (AID 488806;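 active means aptamer binding inhibition above 30%, about 3 SD of noise from non-fluorescent compounds; inactive means inhibition at or below 30%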); details: bead-bound GRK2, FAM-aptamer displacement, at 10 µM, stronger effect = higher value
Sequence of Beta-adrenergic receptor kinase 1 (Homo sapiens) (P25098 whole entry, looked up): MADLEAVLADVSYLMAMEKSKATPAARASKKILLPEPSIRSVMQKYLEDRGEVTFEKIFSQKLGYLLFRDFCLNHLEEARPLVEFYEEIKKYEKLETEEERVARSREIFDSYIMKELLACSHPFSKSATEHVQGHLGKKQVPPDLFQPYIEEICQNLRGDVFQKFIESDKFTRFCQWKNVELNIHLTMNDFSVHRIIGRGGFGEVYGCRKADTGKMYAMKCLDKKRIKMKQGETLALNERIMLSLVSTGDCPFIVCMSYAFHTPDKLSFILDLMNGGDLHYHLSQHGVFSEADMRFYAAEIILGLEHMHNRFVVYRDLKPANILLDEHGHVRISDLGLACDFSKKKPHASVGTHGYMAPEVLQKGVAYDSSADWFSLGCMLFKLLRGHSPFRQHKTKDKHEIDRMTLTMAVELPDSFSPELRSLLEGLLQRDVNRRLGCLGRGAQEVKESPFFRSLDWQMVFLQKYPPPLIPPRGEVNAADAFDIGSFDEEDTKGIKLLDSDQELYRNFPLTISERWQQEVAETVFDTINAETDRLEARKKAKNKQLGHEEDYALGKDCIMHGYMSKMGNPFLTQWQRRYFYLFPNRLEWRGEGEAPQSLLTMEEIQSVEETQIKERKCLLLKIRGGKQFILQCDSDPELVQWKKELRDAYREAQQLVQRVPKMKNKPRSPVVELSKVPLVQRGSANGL

[10] = biological target: AP-2 complex subunit beta (Homo sapiens) (UniProt P63010); assay: inhibitors of arrestin peptide binding to AP2, pilot screen, biochemical, validation set, GST-AP2 beads, flow cytometry (AID 504541;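 active means inhibition above 54%, about 3 SD of non-fluorescent compounds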;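 further: AP2 carries R879A mutation and is captured from E. coli lysate; bead-bound FITC arrestin peptide fluorescence measuring arrestin peptide binding to AP2; 0% = DMSO wells and 100% = excess unlabeled arrestin peptide control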); details: FITC arrestin peptide, at 10 µM, stronger effect = higher value, AP2 beta2 appendage fragment, R879A mutant
Sequence of AP-2 complex subunit beta (Homo sapiens) (P63010 whole entry, looked up, the tested form may be a part, one chain of several): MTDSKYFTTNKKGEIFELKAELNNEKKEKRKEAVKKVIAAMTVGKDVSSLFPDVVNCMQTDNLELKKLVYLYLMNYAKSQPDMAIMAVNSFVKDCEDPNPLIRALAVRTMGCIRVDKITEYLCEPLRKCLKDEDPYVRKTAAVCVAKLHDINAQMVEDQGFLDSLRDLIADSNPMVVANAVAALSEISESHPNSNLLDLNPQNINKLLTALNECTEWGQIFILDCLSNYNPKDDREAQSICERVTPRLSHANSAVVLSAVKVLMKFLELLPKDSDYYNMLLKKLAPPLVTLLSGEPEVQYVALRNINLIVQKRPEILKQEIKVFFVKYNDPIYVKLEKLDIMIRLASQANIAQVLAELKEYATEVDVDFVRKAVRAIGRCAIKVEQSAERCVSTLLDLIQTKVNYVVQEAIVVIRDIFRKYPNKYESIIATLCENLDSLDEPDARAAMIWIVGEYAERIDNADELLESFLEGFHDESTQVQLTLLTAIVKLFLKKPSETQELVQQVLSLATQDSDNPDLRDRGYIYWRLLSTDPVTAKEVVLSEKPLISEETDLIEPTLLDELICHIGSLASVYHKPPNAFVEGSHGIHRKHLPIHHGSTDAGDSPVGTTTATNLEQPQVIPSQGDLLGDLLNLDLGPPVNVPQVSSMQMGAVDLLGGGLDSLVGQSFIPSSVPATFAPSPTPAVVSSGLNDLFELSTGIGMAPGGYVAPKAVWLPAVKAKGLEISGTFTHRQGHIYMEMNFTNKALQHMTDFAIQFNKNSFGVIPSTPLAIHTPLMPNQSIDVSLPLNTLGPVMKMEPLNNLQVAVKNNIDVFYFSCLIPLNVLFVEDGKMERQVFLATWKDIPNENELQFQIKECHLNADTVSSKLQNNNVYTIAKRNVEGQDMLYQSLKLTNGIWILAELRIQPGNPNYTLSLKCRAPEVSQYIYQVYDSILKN

[11] = yeast V-ATPase proton transport modulators, S. cerevisiae, pHLuorin, HTS validation (AID 504600; in the data active means response above about 15%;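 further: plate controls were DMSO for no effect and reference compound for full effect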); details: S. cerevisiae pHLuorin cytosolic pH, at 10 µM, stronger effect = higher value
[12] = system: anti-desmoglein-3 scFv antibody binding to human DSG3; assay: inhibitors of anti-DSG3 scFv binding to DSG3, pilot screen, biochemical, validation compound set, bead-based, flow cytometry (AID 588368;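 active means binding below the plate cutoff, the plate median minus 3 SD, with a reading above zero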;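 further: signal is the median channel fluorescence of bead-bound GFP antibody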); details: Protein G beads, DSG3-Fc, scFv-GFP binding, at 10 µM, stronger effect = lower value
[13] = inhibitors of fungal efflux pumps CDR1, CDR2, MDR1, pilot screen, validation compound set, multiplex, phenotypic (AID 588506;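 active means efflux inhibition above 0.42, the validation set average plus 4 SD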;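 further: Nile Red retained in cells so higher fluorescence means more efflux inhibition; 0 = negative control wells and 1 = enniatin B 25 µM full block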); details: S. cerevisiae pump-expressing triplex, Nile Red efflux flow cytometry; at 10 µM; stronger effect = higher value; the pumps come from Candida albicans
[14] = biological target: ATP-binding cassette sub-family B member 6 (Homo sapiens) (UniProt Q9NP58); assay: ABCB6 transporter inhibitors, pilot screen, K562-ABCB6 cells, flow cytometry, validation set (AID 588550;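 active means inhibition above the screen-wide mean plus 3 SD, about 51%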;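 further: 0% = DMSO wells and 100% = benzethonium chloride 70 µM positive control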); details: K562-ABCB6 porphyrin accumulation, 1 h, at 10 µM, stronger effect = higher value
Sequence of ATP-binding cassette sub-family B member 6 (Homo sapiens) (Q9NP58 whole entry, looked up): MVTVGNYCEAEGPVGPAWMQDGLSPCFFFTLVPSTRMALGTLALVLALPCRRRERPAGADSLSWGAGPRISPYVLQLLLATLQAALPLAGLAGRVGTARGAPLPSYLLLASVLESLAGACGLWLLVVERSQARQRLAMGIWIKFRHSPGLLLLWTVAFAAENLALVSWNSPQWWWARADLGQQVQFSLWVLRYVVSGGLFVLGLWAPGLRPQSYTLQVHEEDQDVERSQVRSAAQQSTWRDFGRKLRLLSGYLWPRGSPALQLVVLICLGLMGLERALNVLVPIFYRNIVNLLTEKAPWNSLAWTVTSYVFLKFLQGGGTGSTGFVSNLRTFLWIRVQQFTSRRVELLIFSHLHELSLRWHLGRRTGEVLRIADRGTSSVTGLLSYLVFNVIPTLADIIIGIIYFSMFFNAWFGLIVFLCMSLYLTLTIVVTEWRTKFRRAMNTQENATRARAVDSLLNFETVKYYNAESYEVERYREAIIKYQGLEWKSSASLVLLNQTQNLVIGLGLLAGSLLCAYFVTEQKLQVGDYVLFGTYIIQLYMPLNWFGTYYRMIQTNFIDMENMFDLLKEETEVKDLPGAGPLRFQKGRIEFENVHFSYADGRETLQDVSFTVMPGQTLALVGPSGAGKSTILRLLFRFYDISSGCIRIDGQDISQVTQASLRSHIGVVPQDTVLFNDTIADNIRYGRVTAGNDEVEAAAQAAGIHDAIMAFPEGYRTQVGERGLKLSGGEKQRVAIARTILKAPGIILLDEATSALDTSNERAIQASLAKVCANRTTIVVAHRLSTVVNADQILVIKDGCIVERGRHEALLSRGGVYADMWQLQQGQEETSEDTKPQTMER

[15] = promoters of myeloid differentiation in arrested cells, primary screen, cell-based, GFP/MAC1 double positive, flow cytometry, validation set (AID 588685;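 active means differentiation response of at least 50%, scaled between solvent and reference control, from cells with both markers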;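 further: compound exposure lasts four days before antibody staining and flow analysis; 0% = DMSO wells and 100% = 5 µM fulvestrant positive control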); details: ER-HoxA9 marrow cells, stronger effect = higher value, normalized: vehicle 0, fulvestrant 100
[16] = compound autofluorescence in yeast s288c, dose response, artefact control for yeast TOR pathway GFP screen, s288c strain (AID 2757;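 active means fluorescence span over the dose series, or activity score, above about 33, limit read from the data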;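 further: thousands of bead-calibrated equivalent soluble fluorophore molecules from median cell fluorescence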); details: S. cerevisiae s288c, 520 nm autofluorescence, flow cytometry, 3 h; at 33 µM; stronger effect = higher value; zero means same as solvent-only cells
[17] = measured here: daughter cell gate
[18] = measured here: mother cell gate
[19] = measured here: daughter cell gate response
[20] = measured here: mother cell gate response

## CCCCC(=O)O[C@]1(C(=O)CO)CC[C@H]2[C@@H]3CCC4=CC(=O)CC[C@]4(C)[C@H]3[C@@H](O)C[C@@]21C
[1]
  GFP response vs DMSO: 96.8% (inactive)
[1]; [17]
  GFP response vs DMSO: 96.4%
[1]; [18]
  GFP response vs DMSO: 99%
[2]
  GFP response relative to DMSO: 101% (inactive)
[2]; [19]
  GFP response relative to DMSO: 101%
[2]; [20]
  GFP response relative to DMSO: 99.3%
[3]
  GFP response vs DMSO: 105% (inactive)
[4]
  GFP response, % of DMSO: 99.3% (inactive)
[5]
  GFP response, % of DMSO: 101% (inactive)
[5]; [17]
  GFP response, % of DMSO: 101%
[5]; [18]
  GFP response, % of DMSO: 101%
[6]
  double positive events: 62.4%
  vesicle binding response: 271% (inactive)
[7]
  inhibition: 4.42% (inactive)
[8]
  superoxide response (% of plate): 83.1% (inactive)
[9]
  aptamer binding inhibition: 2% (inactive)
[10]
  inhibition: -7.47% (inactive)
[11]
  response: -1.11% (inactive)
[12]
  binding (% of control): 101% (inactive)
[13]
  efflux inhibition (fraction of control): 0.1 (inactive)
[14]
  inhibition: 9% (inactive)
[15]
  differentiation response: -6.66% (inactive)

## C/C(=N\NC(=O)c1c(Br)c(C)nn1C)c1cccc(NC(=O)C2CCC2)c1
[1]
  GFP response vs DMSO: 100% (inactive)
[1]; [17]
  GFP response vs DMSO: 101%
[1]; [18]
  GFP response vs DMSO: 102%
[2]
  GFP response relative to DMSO: 101% (inactive)
[2]; [19]
  GFP response relative to DMSO: 97.9%
[2]; [20]
  GFP response relative to DMSO: 101%
[3]
  GFP response vs DMSO: 102% (inactive)
[4]
  GFP response, % of DMSO: 106% (inactive)
[5]
  GFP response, % of DMSO: 99.3% (inactive)
[5]; [17]
  GFP response, % of DMSO: 98.3%
[5]; [18]
  GFP response, % of DMSO: 99.1%

## Cc1cc(O)c(C(=O)/C=C/c2c(F)c(F)c(F)c(F)c2F)c(=O)o1
[1]
  GFP response vs DMSO: 98.2% (inactive)
[1]; [17]
  GFP response vs DMSO: 103%
[1]; [18]
  GFP response vs DMSO: 94.9%
[2]
  GFP response relative to DMSO: 152% (active)
[2]; [19]
  GFP response relative to DMSO: 145%
[2]; [20]
  GFP response relative to DMSO: 160%
[3]
  GFP response vs DMSO: 109% (inactive)
[4]
  GFP response, % of DMSO: 101% (inactive)
[5]
  GFP response, % of DMSO: 97.3% (inactive)
[5]; [17]
  GFP response, % of DMSO: 101%
[5]; [18]
  GFP response, % of DMSO: 94.4%
[16]
  fluorescence change (kMESF span): 9.67 (inactive)

## Oc1c(N=Nc2ccccn2)ccc2ccccc12
[1]
  GFP response vs DMSO: 94.8% (inactive)
[1]; [17]
  GFP response vs DMSO: 83.8%
[1]; [18]
  GFP response vs DMSO: 87.3%
[2]
  GFP response relative to DMSO: 95.3% (inactive)
[2]; [20]
  GFP response relative to DMSO: 66%
[3]
  GFP response vs DMSO: 104% (inactive)
[4]
  GFP response, % of DMSO: 84.7% (inactive)
[5]
  GFP response, % of DMSO: 93.5% (inactive)
[5]; [17]
  GFP response, % of DMSO: 94.6%
[5]; [18]
  GFP response, % of DMSO: 81.6%

## C[n+]1ccc(/C=C/c2c[nH]c3ccccc23)cc1
[1]
  GFP response vs DMSO: 107% (inactive)
[1]; [17]
  GFP response vs DMSO: 105%
[1]; [18]
  GFP response vs DMSO: 107%
[2]
  GFP response relative to DMSO: 143% (inactive)
[2]; [19]
  GFP response relative to DMSO: 143%
[2]; [20]
  GFP response relative to DMSO: 143%
[3]
  GFP response vs DMSO: 187% (active)
[4]
  GFP response, % of DMSO: 107% (inactive)
[5]
  GFP response, % of DMSO: 145% (inactive)
[5]; [17]
  GFP response, % of DMSO: 142%
[5]; [18]
  GFP response, % of DMSO: 146%
[16]
  fluorescence change (kMESF span): 5.54 (inactive)

## COc1ccc(N=Cc2cc(Cc3ccccc3Cl)cc([N+](=O)[O-])c2O)cc1OC
[1]
  GFP response vs DMSO: 93.4% (inactive)
[1]; [17]
  GFP response vs DMSO: 93%
[1]; [18]
  GFP response vs DMSO: 86.5%
[2]
  GFP response relative to DMSO: 142% (inactive)
[2]; [19]
  GFP response relative to DMSO: 114%
[2]; [20]
  GFP response relative to DMSO: 147%
[3]
  GFP response vs DMSO: 120% (inactive)
[4]
  GFP response, % of DMSO: 96.7% (inactive)
[5]
  GFP response, % of DMSO: 96.5% (inactive)
[5]; [17]
  GFP response, % of DMSO: 86.7%
[5]; [18]
  GFP response, % of DMSO: 96.6%
